Laboratory results: PubChem BioAssay (NCI)
The panel holds about 79,000 compounds, 15% with a hit somewhere; the sample as a whole holds those more often. Rule as the data show it: active = growth inhibition above about 70%; inactive = the rest. Where a SMILES comes first, the peptide text is derived from it. [ ]: non-standard residue; d: D form. The star is where a group is joined. ξ: configuration not given here. X15 = COc1ccc(C(N*)c2ccc(OC)cc2)cc1; NMeF = CN[C@@H](Cc1ccccc1)C(=O)O; NMeD = CN[C@@H](CC(=O)O)C(=O)O; NMeV = CN[C@H](C(=O)O)C(C)C; ξNMeV = CNC(C(=O)O)C(C)C; Boc = CC(C)(C)OC(=O)*; ξNMeA = CNC(C)C(=O)O; ξV = CC(C)C(N)C(=O)O

How the values were obtained:
[1] = NCI Yeast Anticancer Drug Screen. Data for the rad50 strain (AID 155);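 also: 0% = growth of vehicle-only cultures of the same strain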; conditions: S. cerevisiae rad50 strain growth inhibition; at 50.0 µM; active compounds read high
Summary of the method: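 Yeast carrying a defined DNA repair defect were exposed to test compounds, and growth was compared with vehicle-treated controls to give percent inhibition.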

[2] = NCI Yeast Anticancer Drug Screen. Data for the mec2-1 strain (AID 157); conditions: S. cerevisiae mec2-1 strain, at 50.0 µM, active compounds read high
Summary of the method: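 Vehicle-treated cultures served as reference for growth inhibition of compound-exposed mec2-1 yeast.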

[3] = NCI Yeast Anticancer Drug Screen. Data for the sgs1 mgt1 strain (AID 161);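 also: 0% = growth of cultures given vehicle only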; conditions: S. cerevisiae sgs1 mgt1 strain, at 50.0 µM, active compounds read high
Summary of the method: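 Mutant yeast exposed to compound; growth scored against vehicle-only wells.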

[4] = NCI Yeast Anticancer Drug Screen. Data for the cln2 rad14 strain (AID 165);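 also: 0% = growth equal to vehicle treated cultures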; conditions: S. cerevisiae cln2 rad14 strain, at 50.0 µM, active compounds read high
Summary of the method: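 Each compound was tested on cln2 rad14 yeast. Inhibition of growth was calculated against vehicle-exposed controls.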

[5] = NCI Yeast Anticancer Drug Screen. Data for the bub3 strain (AID 167); conditions: S. cerevisiae bub3 mutant strain, at 50.0 µM, active compounds read high
Summary of the method: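 Compounds were applied to a genetically altered yeast strain carrying a cell-cycle control defect. Growth inhibition was scored against vehicle-treated controls.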

[6] = NCI Yeast Anticancer Drug Screen. Data for the mlh1 rad18 strain (AID 175); conditions: S. cerevisiae mlh1 rad18 strain growth inhibition; at 50.0 µM; active compounds read high
Summary of the method: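 Vehicle-treated cultures served as the reference for growth inhibition in a yeast strain carrying DNA damage repair alterations exposed to each compound.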

Measured: growth inhibition

NS(=O)(=O)c1ccc2cc(S(N)(=O)=O)ccc2c1
inactive: [1] 19.1% | [2] 13.5% | [3] 22.4% | [4] 15.5% | [5] 23.1% | [6] 25.8%

COc1cc(N=Nc2ccccc2)cc(/C=N\NC(=S)Nc2cccc(C)c2)c1O
inactive: [1] 35.2% | [2] 19.9% | [3] 29.8% | [4] 24.9% | [5] -8.15% | [6] 39.7%

CCCCCCCCCCCCCBr
inactive: [1] 29.8% | [2] -0.95% | [3] 13.2% | [4] 19.9% | [5] 18.1% | [6] 15.8%

O=C(Nc1ccc([N+](=O)[O-])cc1Cl)OCCc1ccccn1
inactive: [1] 3.25% | [2] 26.9% | [3] 23.6% | [4] -10.6% | [5] 52% | [6] 20.5%

CCCN/C=C1\CC(=O)N(C)C1=O
inactive: [1] 5.15% | [2] 8.45% | [3] 2.5% | [4] -33.7% | [5] 6.4% | [6] 11.2%

CC(C)CCCC(C)C1CCC2C3CCC4=CC(=O)C=CC4(C)C3CCC12C (stereo not given)
inactive: [1] 45.1% | [2] 35.2% | [3] 47.6% | [4] 19.1% | [5] 0.85% | [6] 41%

Cc1ccc(COC(=O)Nc2ccc(C)c(NC(=O)OCc3ccc(C)cc3)c2)cc1
inactive: [1] 14.4% | [2] -1.15% | [3] 11.7% | [4] -2.9% | [5] -3.8% | [6] 30.1%

COc1ccc(C(NC(=O)C[C@@H](C(=O)N(C)C(C)C(=O)O)N(C)C(=O)[C@@H]2CCCN2C(=O)[C@H](C(C)C)N(C)C(=O)C(C(C)C)N(C)C(=O)[C@H](Cc2ccccc2)N(C)C(=O)C(NC(=O)OC(C)(C)C)C(C)C)c2ccc(OC)cc2)cc1 (stereo not given in full) (Boc-[ξV][NMeF][ξNMeV][NMeV]P[NMeD](X15)[ξNMeA]-OH)
inactive: [1] -30.5% | [2] -23.9% | [3] -20.9% | [4] -7.45% | [5] -6.25% | [6] -31.4%

CCOc1ccccc1NC(=O)c1c(Br)c(Br)c(Br)c(Br)c1C(=O)O
inactive: [1] 5.6% | [2] -16.8% | [3] -1.8% | [4] -4.15% | [5] 6.05% | [6] -17.6%

CCOC(=O)CCC(Cl)(Cl)Cl
inactive: [1] 14% | [2] -9.95% | [3] -1.45% | [4] -39% | [5] -7.85% | [6] 9.2%

COC1=C(C(C2=C(OC)CC(C)(C)CC2=O)c2ccc3c(c2)OCO3)C(=O)CC(C)(C)C1
inactive: [1] 31.6% | [2] 7.7% | [3] -9.05% | [4] 0.3% | [5] -0.65% | [6] 11.9%

CC(=O)/C=C/C=C/c1ccco1
inactive: [1] -0.85% | [2] 1.3% | [3] 9.15% | [4] -9.7% | [5] 10.4% | [6] 11.6%

O=S(Cc1cc2c(cc1Br)OCO2)c1ccccc1 (stereo not given)
inactive: [1] -27% | [2] -33.5% | [3] -20% | [4] -22.4% | [5] -37.7% | [6] -29.1%

N#C/C(=C\c1ccco1)C(N)=O
inactive: [1] -11% | [2] -7% | [3] -14.6% | [4] 5.25% | [5] 10.9% | [6] -10.7%

CCOC(=O)C(Cl)(NC(=O)NC(Cl)(C(=O)OCC)C(F)(F)F)C(F)(F)F (stereo not given)
inactive: [1] 3.8% | [2] 23.8% | [3] -0.85% | [4] -1.75% | [5] 3.2% | [6] 6.65%

C=C(C)C1CC/C(C)=C/CC[C@]2(C)O[C@H]2CC/C(COC(C)=O)=C\[C@@H]1O (stereo not given in full)
inactive: [1] -7.9% | [2] -8.7% | [3] 2.2% | [4] 3.65% | [5] -18.6% | [6] -54.6%

CCCCCCCCCCCCNc1ncnc2c1cnn2C
inactive: [1] -9.1% | [2] -14.4% | [3] -1.25% | [4] -47.2% | [5] 23.9% | [6] -25.2%

Cc1ccc2nnc(NS(=O)(=O)c3cc(C)c(Cl)cc3S)n2n1
inactive: [1] -30.3% | [2] -7.75% | [3] -24.9% | [4] -16.9% | [5] -0.9% | [6] -25.4%

CC(=O)c1c(Cl)cc(Cl)c(Cl)c1Cc1c(Cl)c(Cl)cc(Cl)c1C(C)=O
inactive: [1] 9.5% | [2] 9.8% | [3] 7% | [4] 18.2% | [5] 5.95% | [6] 9.55%

CCOc1ccc(N=Nc2ccc3oc(=O)c(/C(C)=N/NC(=O)CC(=O)Nc4cccc(OC)c4)cc3c2)cc1
inactive: [1] 44.5% | [2] 36% | [3] 25.2% | [4] -17.3% | [5] -5% | [6] 44.1%
